# TDP1 cell CPT – growth inhibition of DT40 Tdp1-/-;hTDP1 cells with camptothecin (screen for TDP1 inhibitors); chicken DT40 Tdp1-/-;hTDP1 cells + 20 nM CPT, ATP luminescence, 48 h; Potency, µM (top dose mostly 46.2 µM), inactives show top-dose activity change, negative = growth inhibition, most hits filed as inhibitors; hit rate 12% among 420,000; further: potency means the concentration at half of the fitted maximal effect; nearly all actives have a fitted effect of over 55% in size
#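 Chicken DT40 Tdp1-/- cells stably complemented with human TDP1 were seeded at 400 cells/well in medium containing 20 nM camptothecin, exposed to pin-transferred compounds, and grown at 37 °C for at least 48 hr. Viability was read as ATP luminescence.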
# IL1B secr inh – inflammasome signaling inhibition, IL-1 beta readout; THP-1 LPS/ATP IL-1B secretion, AlphaLISA, 16 h; hits give low values; activity change, % at 57.5 µM; hit rate 4.7% among 360,000; in the data active means activity change below about -50%; inconclusive means mostly about -30% to -49%
#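 Secreted IL-1B measured by AlphaLISA bead assay after 16 h compound exposure of THP-1 cells; compounds (final up to 57.5 uM) added 1 h before LPS (250 ng/mL) and ATP (1.25 mM) stimulation; lower signal means less secretion.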
# HT1080-NT tox – kills 2HG-producing HT-1080-NT fibrosarcoma cells. HT-1080-NT fibrosarcoma viability, CellTiter-Glo ATP luminescence, 48 h. Potency, µM (titrated, usually from 46.1 µM), without a hit: at the highest dose activity, negative = less viability, usual class: cytotoxic. hit rate 1.6% among 360,000;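 further: NT is the 2HG producing partner of a matched IDH1 knockdown line; potency means the concentration at half of the fitted maximal effect; 0% = DMSO-treated cells and -100% = media-only wells without cells; nearly all actives have a fitted effect of over 55% in size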
#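 Viability of the 2HG-overproducing fibrosarcoma line after 48 hours of compound exposure at 37 degrees C was determined by luminescence with CellTiter-Glo, and concentration-effect curves were then fitted and categorized.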
# ALOX12 inh – blocks human arachidonate 12S-lipoxygenase. purified 12hLO, xylenol orange hydroperoxide absorbance. P18054. hit rate 1.1% among 580,000. Potency, µM (series often up to 108 µM), inactives show top-dose activity change, negative = inhibition, actives largely listed as inhibitors; further: potency means the concentration at half of the fitted maximal effect
# Target sequence (P18054 whole entry, looked up): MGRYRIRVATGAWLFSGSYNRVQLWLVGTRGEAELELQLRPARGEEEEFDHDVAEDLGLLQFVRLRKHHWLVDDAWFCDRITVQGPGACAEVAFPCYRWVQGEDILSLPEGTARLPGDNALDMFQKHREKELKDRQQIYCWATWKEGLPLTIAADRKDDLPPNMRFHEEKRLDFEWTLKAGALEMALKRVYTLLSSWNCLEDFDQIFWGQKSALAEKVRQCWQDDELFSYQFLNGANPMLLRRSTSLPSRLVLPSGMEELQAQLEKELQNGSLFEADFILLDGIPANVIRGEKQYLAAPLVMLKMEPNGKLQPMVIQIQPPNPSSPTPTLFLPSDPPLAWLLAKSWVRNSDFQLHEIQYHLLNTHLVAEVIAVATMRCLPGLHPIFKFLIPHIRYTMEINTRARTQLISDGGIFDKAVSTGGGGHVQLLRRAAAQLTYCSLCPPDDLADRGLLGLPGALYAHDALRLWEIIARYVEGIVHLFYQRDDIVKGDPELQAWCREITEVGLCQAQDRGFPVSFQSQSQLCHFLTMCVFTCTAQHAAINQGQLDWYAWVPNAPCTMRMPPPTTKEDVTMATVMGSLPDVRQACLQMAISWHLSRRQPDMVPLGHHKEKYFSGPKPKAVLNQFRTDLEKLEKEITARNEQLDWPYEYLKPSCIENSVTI
#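 Purified human 12hLO (150 nM final) in 25 mM Hepes, 0.01% Triton X-100, pH 7.0 was preincubated 15 min at room temperature with compound. Then 40 uM arachidonic acid was added, 30 min. Hydroperoxide was read by Fe-XO absorbance ratio 573/405 nm.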
# HT1080 IDH1KD tx – toxicity to HT-1080 IDH1 knockdown cells (counter line). HT-1080 IDH1 knockdown viability, ATP luminescence, 48 h. Potency, µM (doses to about 46.1 µM), inactives show top-dose activity, negative = toxicity, most hits filed as cytotoxic. hit rate 2% among 360,000;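 further: potency means the concentration at half of the fitted maximal effect; 0% = DMSO wells and -100% = cell-free medium wells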
#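 Luminescent ATP read-out (CellTiter-Glo, 10 min at room temperature) after 48 h compound exposure at 37 °C gave viability of IDH1-knockdown HT-1080 cells. Activity was normalised to DMSO and cell-free wells, then fitted as concentration-response curves.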
# DT40 TDP1 no CPT – qHTS for Inhibitors of human tyrosyl-DNA phosphodiesterase 1 (TDP1): qHTS in cells in absence of CPT; DT40 Tdp1-/- hTDP1 cells, no CPT, ATP luminescence, 48 h; hit rate 15% among 420,000; Potency, µM (highest dose often 46.2 µM), inactives show at the highest dose activity change, negative = growth inhibition, most hits filed as inhibitors; further: potency means the concentration at half of the fitted maximal effect; nearly all actives have a fitted effect of over 55% in size
#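 Camptothecin absent (DMSO only). Human TDP1-complemented DT40 knockout cells, 400 cells/well, 37 °C for minimum 48 hr; ATP measured via CellTiter-Glo, 30 min dark incubation, luminescence.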
# Active calls of the source: *; i = inactive; ? = inconclusive; . = not tested or not shown; [ ] = dose if it differs, or a comment. Shown is part of a subset that was picked to be rich in hits. Unless noted, the call rests on the fitted dose curve; in most records, active means well fitted curve in the direction sought with a large enough effect; inconclusive means small, poorly fitted or top-dose-only effect, or another doubt; inactive means no such curve, though single readings can be large; an effect the other way counts as inactive or inconclusive. Unless noted, on the % scale 0 is the no-effect control and ±100 the full control effect.
SMILES,TDP1 cell CPT,IL1B secr inh,HT1080-NT tox,ALOX12 inh,HT1080 IDH1KD tx,DT40 TDP1 no CPT
Cc1cccc(NC(=O)COc2ccc3c(=O)c(Oc4ccccc4)c(C)oc3c2)n1,.,.,.,-5.2%,.,.
CC[C@]12c3[nH]c4ccccc4c3CCN1C(=O)C(CC(=O)NCCCn1ccnc1)C[C@@H]2C(=O)N1CCN(C(=O)C2CC2)CC1 (stereo partly drawn),4.3%,22.9,4.7%,-19.3%,8.3%,2.7%
CC(C(=O)NN=C(c1ccccc1)c1ccccc1)N1CCOCC1 (stereo not drawn),?,3.0,9.7%,2.0%,7.2%,16.4µM*
O=C(c1cccnc1Cl)N(Cc1ccccc1)Cc1ccccc1,?,-67.2*,-0.2%,-2.3%,-5.6%,9.2µM*
Cc1ccc(-c2nnc(-c3ccccc3)c(N3CCOCC3)n2)cc1,?,14.7,2.9%,-18.9%,0.9%,16.4µM*
Cc1coc(NC(=O)CSc2nc(-c3ccc(Cl)cc3)cc(C(F)(F)F)c2C#N)n1,20.6µM*,43.3,?,0.0%,-24.4%,?
O=C1C(N2CCN(Cc3cccnc3)CC2)CCN1CCc1ccccc1 (stereo not drawn),.,.,.,35.2%,.,.
Cc1c(Cl)cccc1-n1ncc(C(=O)N2CCc3ccccc3C2)c1C1CCN(C(=O)OC(C)(C)C)CC1,?,.,.,8.3%,.,20.6µM*
COc1ccccc1N1CCN(CCCNC(=O)c2nnc(Cc3ccc(F)cc3Cl)o2)CC1,?,.,.,5.2%,.,?
CC(C)C[C@@H](C(=O)N[C@H](C(=O)OC1CCCC1)c1ccccc1)[C@H](O)C(=O)NO,.,.,.,-48.5%[57.4 µM],.,.
CCOC(C(=O)NC(C)CC)(c1ccccc1)c1ccccc1 (stereo not drawn),.,.,.,-13.0%,.,.
COc1ccc(S(=O)(=O)N(C)c2ccc(C(=O)N3CCOCC3)cc2)cc1,-21.2%,-13.5,1.2%,0.0%,3.0%,?
O=C(CC(c1ccc(Cl)cc1)C1CCCC1=O)c1ccccc1 (stereo not drawn),.,.,.,-4.9%,.,.
CCOC(=O)N1CCC(n2c(SCC(=O)N3CCCC3)nc3ccccc3c2=O)CC1,23.1µM*,19.2,-0.8%,-20.7%,-8.6%,18.4µM*
COc1ccc(C(=S)NC2CCCCC2)cc1,-14.5%,11.2,-4.8%,?,-4.0%,?
CCOC(=O)c1cccc(NC(=O)c2ccc3c(c2)OCO3)c1,14.6µM*,-84.7*,0.7%,1.8%,-11.9%,11.6µM*
COC(=O)c1ccc(COc2ccc(/C=C(\C#N)C(=O)Nc3ccccc3C(F)(F)F)cc2)cc1,.,.,.,-19.3%,.,.
Cc1c(C(=O)Nc2ccc(Cl)cc2)c2ccccn2c1C(=O)c1ccc(F)cc1,-14.8%,0.0,23.0%,-13.2%,15.2%,-21.6%
O=C(Nc1ccc([N+](=O)[O-])cc1Cl)c1cc(Br)ccc1O,0.794µM*,.,.,.,.,0.447µM*
O=C(O)Cn1nnc(-c2ccccc2)c1COc1ccccc1,-0.8%,8.4,?,?,3.0%,-6.2%
O=C(CNS(=O)(=O)c1ccc(N2CCCC2=O)cc1)N1CCN(CC(=O)N2CCCCC2)CC1,.,.,.,6.3%,.,.
Cc1ccc(C)c(NC(=O)Cn2c(=O)n(Cc3ccc4c(c3)OCO4)c(=O)c3ccc(C(=O)NC4CCCCC4)cc32)c1,2.59µM*,.,.,-0.1%,.,?
Cc1ccc(-c2nc3ccc(Br)cc3c(=O)o2)cc1C,.,.,.,18.5%,.,.
CC1Oc2ccc(NC(=O)c3ccc(F)cc3F)cc2CN(Cc2ccc(Cl)cc2)C1=O (stereo not drawn),.,.,.,-6.4%,.,.
O=C(COC(=O)/C=C/c1cn(-c2ccccc2)nc1-c1ccc2c(c1)OCCO2)NC1CCS(=O)(=O)C1 (stereo not drawn),?,?,-5.6%,10.9%,-7.2%,20.6µM*
SMILES,TDP1 cell CPT,IL1B secr inh,HT1080-NT tox,ALOX12 inh,HT1080 IDH1KD tx,DT40 TDP1 no CPT
O=C(c1ccccn1)N1CCCC2(CC(c3ccccn3)=NO2)C1 (stereo not drawn),.,.,.,2.2%[6.33 µM],.,.
O=C(NCc1ccccc1)c1cc(NCc2cccnc2)ccn1,.,.,.,38.6%,.,.
COC(=O)c1ccccc1NC(=O)C1CCCN(c2nnc(-n3cccc3)s2)C1 (stereo not drawn),16.4µM*,-15.1,3.9%,22.8%[57.4 µM],-12.4%,20.6µM*
Oc1ccccc1N=Nc1ccccc1O,4.61µM*,127.9,?,?,?,4.61µM*
O=C1CSc2ccc(C(=O)Nc3cccc4ccccc34)cc2N1,.,.,.,5.7%,.,.
C=CCC[C@@H](Cc1ccc(F)cc1)C(=O)OC[C@@H](Cc1c[nH]c2ccccc12)NC(=O)[C@@H](CC=C)CC(=O)N[C@@H](CO)Cc1ccccc1,23.1µM*,-19.3,-0.7%,6.8%,-3.3%,?
CCOc1ccc(CNC(=O)c2oc3c(c2C)-c2nn(Cc4cccc(Cl)c4)cc2CC3)cc1,18.4µM*,.,.,0.0%,.,16.4µM*
CCOCCCNC(=O)/C(C#N)=C/c1cc(C)c(O)c(C)c1,?,14.0,-12.2%,1.6%,-16.2%,23.1µM*
COc1ccc(CCNC(=O)CCc2nc(CS(=O)(=O)c3ccc(Cl)cc3)no2)cc1OC,.,.,.,-2.5%,.,.
c1ccc(OCCNc2ccn3nc(-c4ccc(OCCN5CCOCC5)cc4)cc3n2)cc1,9.2µM*,-11.0,?,4.0%,?,16.4µM*
O=C(OCc1ccccc1Br)c1cc2ccccc2[nH]1,.,.,.,-16.2%,.,.
C/C(=N\Nc1ccc(S(=O)(=O)N2CCCCC2)cn1)c1ccc(O)cc1,?,0.0,-6.9%,7.5%,-12.3%,14.6µM*
Cc1ccc(NC(=O)N2CCCC(Cn3c(C4CC4)nc4cccnc43)C2)c(C)c1 (stereo not drawn),.,.,.,10.5%,.,.
CCc1nc2ccc(C(=O)N(C)Cc3ccco3)cn2c1N(C)CCCc1ccccc1,16.4µM*,?,?,-25.3%,?,16.4µM*
CCNc1nn2ccccc2c1/C=C(\C#N)C(=O)OCC,?,-21.0,3.4%,-28.1%,3.7%,16.4µM*
CCCC(=O)NC(c1ccccc1)c1ccc2cccnc2c1O (stereo not drawn),3.66µM*,176.2,-23.4%,-22.2%,?,1.46µM*
O=c1[nH]c(CN(Cc2cccs2)CC2CCCO2)nc2scc(-c3ccc(F)cc3)c12 (stereo not drawn),.,.,.,22.5%,.,.
O=C(CSc1nc2ccccc2n1C(F)F)c1ccc(Cl)cc1,.,.,.,-15.7%,.,.
Cc1ccc(-c2cc(-c3ccc(C)cc3C)[nH]n2)c(C)c1,.,.,.,25.8%,.,.
Cn1c(O)c(C2=c3ccccc3=NC2=O)sc1=Nc1ccc(Cl)cc1,23.1µM*,16.3,-6.0%,?,-17.1%,?

# Source: PubChem BioAssay (National Center for Advancing Translational Sciences (NCATS))
